Experimental data reported in PubChem BioAssay (EPA / NIEHS).
Results filed as inconclusive are left out. Active and inactive are the calls of the source. The calls were made as follows, unless noted: active = hit-call score of the fitted dose curve at least 0.9, where 1 is the maximum; inactive = score below 0.9.

Read-out: CD69, CD69 (gene 969)
Assay: BSK_SAg_CD69: BioMAP Diversity Plus: SAg Assay for CD69 Biomarker Activity (AID 2283089);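 as to AC50: cell surface CD69 protein quantified by ELISA with fluorescence detection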
Conditions: primary human HUVEC with PBMC; actives raise or lower the signal
Procedure, shortened: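 HUVEC co-cultured with PBMC were dosed with chemical, and CD69 was measured by ELISA with fluorescence read-out 24 h later. Bidirectional curve fitting used DMSO as negative control and activity baseline.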

E-selectin (Homo sapiens), sequence (P16581 whole entry, looked up): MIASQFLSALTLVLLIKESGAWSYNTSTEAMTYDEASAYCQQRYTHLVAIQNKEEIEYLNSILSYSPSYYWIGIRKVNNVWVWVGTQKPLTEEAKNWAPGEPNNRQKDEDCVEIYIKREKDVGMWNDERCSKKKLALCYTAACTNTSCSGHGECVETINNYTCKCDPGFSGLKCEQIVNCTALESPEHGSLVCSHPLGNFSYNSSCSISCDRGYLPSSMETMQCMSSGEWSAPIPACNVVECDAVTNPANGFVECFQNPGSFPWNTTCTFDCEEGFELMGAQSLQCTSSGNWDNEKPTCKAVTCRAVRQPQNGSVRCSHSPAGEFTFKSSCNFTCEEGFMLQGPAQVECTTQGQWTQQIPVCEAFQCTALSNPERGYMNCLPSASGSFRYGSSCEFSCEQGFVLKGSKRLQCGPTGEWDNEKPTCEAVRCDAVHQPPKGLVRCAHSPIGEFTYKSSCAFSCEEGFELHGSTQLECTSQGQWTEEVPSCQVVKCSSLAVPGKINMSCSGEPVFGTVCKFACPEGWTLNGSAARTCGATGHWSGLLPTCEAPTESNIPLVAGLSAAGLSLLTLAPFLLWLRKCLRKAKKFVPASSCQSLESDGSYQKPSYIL

| SMILES | outcome | AC50 |
| --- | --- | --- |
| CCCCCCC(O)CCCCCCCCCCC(=O)OC (centres undefined) | inactive |  |
| CCC(C)=NO | inactive |  |
| Cc1cc(-n2nc3ccc(Cl)cc3n2)c(O)c(C(C)(C)C)c1 | inactive |  |
| Oc1cccc2ccccc12 | inactive |  |
| CN(C)c1ccc(C(c2ccccc2)c2ccc(N(C)C)cc2)cc1 |  | 20 µM (active) |
| CC[N+](CC)(CC(=O)Nc1c(C)cccc1C)Cc1ccccc1 (tested in a mixture with another compound) | inactive |  |

Read-out: Monocyte Chemoattractant Protein-1 (MCP1), CCL2 (gene 6347)
Assay: BSK_SAg_MCP1: BioMAP Diversity Plus: SAg Assay for Monocyte Chemoattractant Protein-1 (MCP1) Biomarker Activity (AID 2283090)
Conditions: primary human HUVEC with PBMC; actives raise or lower the signal
Procedure, shortened: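 MCP-1 levels in the endothelial–PBMC SAg co-culture were quantified by ELISA at 24 h post-dosing; both increases and decreases versus DMSO scored. Cytotoxicity monitored by SRB total protein in parallel cultures.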

| SMILES | outcome | AC50 |
| --- | --- | --- |
| CCCCCCC(O)CCCCCCCCCCC(=O)OC (centres undefined) | inactive |  |
| CCC(C)=NO | inactive |  |
| Cc1cc(-n2nc3ccc(Cl)cc3n2)c(O)c(C(C)(C)C)c1 | inactive |  |
| Oc1cccc2ccccc12 | inactive |  |
| CN(C)c1ccc(C(c2ccccc2)c2ccc(N(C)C)cc2)cc1 |  | 12.9 µM (active) |
| CC[N+](CC)(CC(=O)Nc1c(C)cccc1C)Cc1ccccc1 (tested in a mixture with another compound) | inactive |  |

Read-out: E-selectin (Homo sapiens) (UniProt P16581)
Assay: BSK_SAg_Eselectin: BioMAP Diversity Plus: SAg Assay for Eselectin Biomarker Activity (AID 2283091)
Conditions: primary human HUVEC with PBMC; actives raise or lower the signal
Procedure, shortened: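 Primary human endothelial cells and peripheral blood mononuclear cells were co-cultured and exposed to chemical for 24 hours. E-selectin levels were then quantified by ELISA, with bidirectional curve fitting normalised to DMSO controls.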

| SMILES | outcome | AC50 |
| --- | --- | --- |
| CCCCCCC(O)CCCCCCCCCCC(=O)OC (centres undefined) | inactive |  |
| CCC(C)=NO | inactive |  |
| Cc1cc(-n2nc3ccc(Cl)cc3n2)c(O)c(C(C)(C)C)c1 | inactive |  |
| Oc1cccc2ccccc12 | inactive |  |
| CN(C)c1ccc(C(c2ccccc2)c2ccc(N(C)C)cc2)cc1 |  | 11.3 µM (active) |
| CC[N+](CC)(CC(=O)Nc1c(C)cccc1C)Cc1ccccc1 (tested in a mixture with another compound) | inactive |  |

Read-out: Monokine induced gamma interferon (MIG), CXCL9 (gene 4283)
Assay: BSK_SAg_MIG: BioMAP Diversity Plus: SAg Assay for Monokine induced gamma interferon (MIG) Biomarker Activity (AID 2283092)
Conditions: primary human HUVEC with PBMC; actives raise or lower the signal
Procedure, shortened: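 HUVEC plus human PBMC co-culture, chemicals dosed and MIG (CXCL9) quantified by ELISA at 24 h. Bidirectional curve fitting against DMSO as negative control and baseline, so both gain and loss of signal count as activity.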

| SMILES | outcome |
| --- | --- |
| CCCCCCC(O)CCCCCCCCCCC(=O)OC (centres undefined) | inactive |
| CCC(C)=NO | inactive |
| Cc1cc(-n2nc3ccc(Cl)cc3n2)c(O)c(C(C)(C)C)c1 | inactive |
| Oc1cccc2ccccc12 | inactive |
| CN(C)c1ccc(C(c2ccccc2)c2ccc(N(C)C)cc2)cc1 | inactive |
| CC[N+](CC)(CC(=O)Nc1c(C)cccc1C)Cc1ccccc1 (tested in a mixture with another compound) | inactive |

Read-out: not listed separately
Assay: BSK_SAg_PBMCCytotoxicity: PBMC Cytotoxicity Assessment in the BioMAP Diversity Plus: SAg Assay (AID 2283093);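 also: PBMC viability measured as Alamar Blue reduction fluorescence at 546/580 nm; fitted both ways against DMSO so a hit may be loss or gain of signal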
Conditions: primary human HUVEC with PBMC
Procedure, shortened: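 HUVEC/PBMC co-culture; PBMC exposed to chemical 1 h before SEB and TSST-1 activation (20 ng/mL each), incubated 90 h, then Alamar Blue 6 h, fluorescence 546/580 nm. Bidirectional fit versus DMSO baseline.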

| SMILES | outcome |
| --- | --- |
| CCCCCCC(O)CCCCCCCCCCC(=O)OC (centres undefined) | inactive |
| CCC(C)=NO | inactive |
| Cc1cc(-n2nc3ccc(Cl)cc3n2)c(O)c(C(C)(C)C)c1 | inactive |
| Oc1cccc2ccccc12 | inactive |
| CN(C)c1ccc(C(c2ccccc2)c2ccc(N(C)C)cc2)cc1 | inactive |
| CC[N+](CC)(CC(=O)Nc1c(C)cccc1C)Cc1ccccc1 (tested in a mixture with another compound) | inactive |

Read-out: Interleukin-8 (IL8), CXCL8 (gene 3576)
Assay: BSK_SAg_IL8: BioMAP Diversity Plus: SAg Assay for Interleukin-8 (IL8) Biomarker Activity (AID 2283094)
Conditions: primary human HUVEC with PBMC; actives raise or lower the signal
Procedure, shortened: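 Human umbilical vein endothelial cells co-cultured with PBMC, stimulated with superantigen; IL-8 measured by ELISA 24 h after chemical dosing. Bidirectional fitting versus DMSO; SRB staining in parallel cultures tracks cytotoxicity.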

| SMILES | outcome | AC50 |
| --- | --- | --- |
| CCCCCCC(O)CCCCCCCCCCC(=O)OC (centres undefined) | inactive |  |
| CCC(C)=NO | inactive |  |
| Cc1cc(-n2nc3ccc(Cl)cc3n2)c(O)c(C(C)(C)C)c1 | inactive |  |
| Oc1cccc2ccccc12 | inactive |  |
| CN(C)c1ccc(C(c2ccccc2)c2ccc(N(C)C)cc2)cc1 |  | 8.09 µM (active) |
| CC[N+](CC)(CC(=O)Nc1c(C)cccc1C)Cc1ccccc1 (tested in a mixture with another compound) | inactive |  |

Read-out: not listed separately
Assay: BSK_SAg_Proliferation: Cell Proliferation Assessment in the BioMAP Diversity Plus: SAg Assay (AID 2283095)
Conditions: primary human HUVEC with PBMC
Procedure, shortened: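 Human umbilical vein endothelial cells co-cultured with PBMC; sulforhodamine B total-protein staining (0.1% SRB after 10% TCA fixation, absorbance 560 nm) at 96 h in sub-confluent culture. Fitted bidirectionally against DMSO.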

| SMILES | outcome | AC50 |
| --- | --- | --- |
| CCCCCCC(O)CCCCCCCCCCC(=O)OC (centres undefined) | inactive |  |
| CCC(C)=NO | inactive |  |
| Cc1cc(-n2nc3ccc(Cl)cc3n2)c(O)c(C(C)(C)C)c1 | inactive |  |
| Oc1cccc2ccccc12 |  | 3.97 µM (active) |
| CN(C)c1ccc(C(c2ccccc2)c2ccc(N(C)C)cc2)cc1 |  | 11.7 µM (active) |
| CC[N+](CC)(CC(=O)Nc1c(C)cccc1C)Cc1ccccc1 (tested in a mixture with another compound) | inactive |  |

Read-out: not listed separately
Assay: BSK_SAg_SRB: Viability Assessment in the BioMAP Diversity Plus: SAg Assay (AID 2283096);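 also: cells read one day after compound addition; hits may be either gain or loss of signal compared with DMSO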
Conditions: primary human HUVEC with PBMC
Procedure, shortened: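 Human umbilical vein endothelial cells co-cultured with PBMC, read 24 h after compound dosing. Total protein measured by sulforhodamine B staining (0.1% SRB after 10% TCA fixation, absorbance 560 nm); bidirectional fit versus DMSO baseline.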

| SMILES | outcome | AC50 |
| --- | --- | --- |
| CCCCCCC(O)CCCCCCCCCCC(=O)OC (centres undefined) | inactive |  |
| CCC(C)=NO | inactive |  |
| Cc1cc(-n2nc3ccc(Cl)cc3n2)c(O)c(C(C)(C)C)c1 | inactive |  |
| Oc1cccc2ccccc12 | inactive |  |
| CN(C)c1ccc(C(c2ccccc2)c2ccc(N(C)C)cc2)cc1 |  | 12.6 µM (active) |
| CC[N+](CC)(CC(=O)Nc1c(C)cccc1C)Cc1ccccc1 (tested in a mixture with another compound) | inactive |  |

Target: human Phosphodiesterase 10 (PDE10), PDE10A (gene 10846) (UniProt Q9Y233)
Assay: NVS_ENZ_hPDE10: NovaScreen (NVS) Enzymatic Assay for human Phosphodiesterase 10 (PDE10) (AID 2283195; active = hit-call score of the fitted dose curve at least 0.9, where 1 is the maximum)
Conditions: not given
Procedure, shortened: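 Recombinant human PDE10 with fluorescent substrate, 1 h, product separated by electrophoretic mobility shift. Loss of enzyme activity fitted against DMSO; initial screen 25 uM in duplicate, actives run to 50 uM maximum.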

human Phosphodiesterase 10 (PDE10), PDE10A (gene 10846), sequence (Q9Y233 whole entry, looked up): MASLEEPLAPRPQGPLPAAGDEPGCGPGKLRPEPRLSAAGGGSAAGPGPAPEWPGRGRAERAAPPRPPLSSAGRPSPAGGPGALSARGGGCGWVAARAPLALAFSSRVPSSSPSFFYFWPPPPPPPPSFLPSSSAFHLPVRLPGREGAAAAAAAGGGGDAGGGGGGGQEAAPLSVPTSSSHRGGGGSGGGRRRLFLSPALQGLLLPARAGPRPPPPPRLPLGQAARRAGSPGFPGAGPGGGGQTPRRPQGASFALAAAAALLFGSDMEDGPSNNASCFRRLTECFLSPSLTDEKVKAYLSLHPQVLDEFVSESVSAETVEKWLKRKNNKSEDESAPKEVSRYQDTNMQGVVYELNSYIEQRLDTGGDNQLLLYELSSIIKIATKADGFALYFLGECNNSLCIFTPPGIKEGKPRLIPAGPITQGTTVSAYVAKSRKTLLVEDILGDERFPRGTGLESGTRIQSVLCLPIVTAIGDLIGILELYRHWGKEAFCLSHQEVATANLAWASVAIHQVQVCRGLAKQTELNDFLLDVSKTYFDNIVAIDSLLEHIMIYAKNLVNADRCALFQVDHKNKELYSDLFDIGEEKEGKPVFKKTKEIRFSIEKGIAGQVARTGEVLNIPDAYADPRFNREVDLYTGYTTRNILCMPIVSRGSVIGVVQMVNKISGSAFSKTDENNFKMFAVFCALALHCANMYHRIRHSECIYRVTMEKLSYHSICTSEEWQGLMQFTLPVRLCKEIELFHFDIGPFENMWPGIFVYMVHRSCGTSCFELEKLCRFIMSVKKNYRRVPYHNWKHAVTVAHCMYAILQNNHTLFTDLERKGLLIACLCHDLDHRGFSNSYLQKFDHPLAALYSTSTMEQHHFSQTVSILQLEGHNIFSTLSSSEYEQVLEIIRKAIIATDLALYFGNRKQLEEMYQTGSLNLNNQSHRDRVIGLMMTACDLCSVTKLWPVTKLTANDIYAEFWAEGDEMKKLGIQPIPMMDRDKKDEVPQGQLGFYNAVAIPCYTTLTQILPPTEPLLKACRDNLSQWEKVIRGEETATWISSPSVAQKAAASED

| SMILES | outcome |
| --- | --- |
| COC(=O)c1ccccc1 | inactive |
| CCCCCC1CCCC(=O)O1 (centres undefined) | inactive |
| CC(=O)CCc1ccccc1 | inactive |

Target: rat Thyrotropin Releasing Hormone Receptor (TRH), Trhr (gene 25570) (UniProt Q01717)
Assay: NVS_GPCR_rTRH: NovaScreen (NVS) G Protein-Coupled Receptor Assay for rat Thyrotropin Releasing Hormone Receptor (TRH) (AID 2283329; active = hit-call score of the fitted dose curve at least 0.9, where 1 is the maximum;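 also: hit means lower bound tracer signal versus DMSO baseline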)
Conditions: not given
Procedure, shortened: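 Rat forebrain membranes; radioligand displacement at TRH receptor by filter-based scintillation counting, read 4 h after dosing. Duplicate single-point screen at 25 uM, actives rerun in concentration series; loss of signal relative to DMSO.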

rat Thyrotropin Releasing Hormone Receptor (TRH), Trhr (gene 25570), sequence (Q01717 whole entry, looked up): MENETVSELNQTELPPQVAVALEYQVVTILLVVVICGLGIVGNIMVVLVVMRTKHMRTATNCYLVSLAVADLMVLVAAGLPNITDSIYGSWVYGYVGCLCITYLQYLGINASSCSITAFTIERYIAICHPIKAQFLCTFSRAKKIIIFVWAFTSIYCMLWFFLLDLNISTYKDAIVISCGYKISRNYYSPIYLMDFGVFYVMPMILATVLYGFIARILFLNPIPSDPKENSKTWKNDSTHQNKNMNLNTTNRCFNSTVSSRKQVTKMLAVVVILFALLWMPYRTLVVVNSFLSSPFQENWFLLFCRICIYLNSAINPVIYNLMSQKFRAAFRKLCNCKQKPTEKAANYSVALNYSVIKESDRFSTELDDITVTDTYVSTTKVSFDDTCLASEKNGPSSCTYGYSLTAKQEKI

| SMILES | outcome |
| --- | --- |
| CCCCCCC1CCC(=O)O1 (centres undefined) | inactive |
| C=C1CC[C@H]2C[C@@H]1C2(C)C | inactive |
| COC(=O)[C@]1(C)CCC[C@@]2(C)[C@H]1CC=C1C=C(C(C)C)CC[C@@H]12 | inactive |
| CCCCCC[C@@H](O)C/C=C\CCCCCCCC(=O)O | inactive |

Target: Estrogen receptor (Homo sapiens) (UniProt P03372)
Assay: OT_ER_ERaERa_1440: Odyssey Thera (OT) 24-hour HEK293T Protein-Complementation Assay for Estrogen Receptor-alpha/-alpha Homodimer (AID 2283349; active = hit-call score of the fitted dose curve at least 0.9, where 1 is the maximum;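 also: hits raise fluorescence above DMSO for agonists and antagonists alike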)
Conditions: not given
Procedure, shortened: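 HEK293T cells stably expressing the human ER alpha ligand-binding domain (aa 310-547) as a homodimer PCA were dosed for 24 hours. Fluorescence intensity was read by laser scanning cytometry, and gain of signal was fitted relative to DMSO vehicle.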

Estrogen receptor (Homo sapiens), sequence (P03372 whole entry, looked up, the tested form may be a part): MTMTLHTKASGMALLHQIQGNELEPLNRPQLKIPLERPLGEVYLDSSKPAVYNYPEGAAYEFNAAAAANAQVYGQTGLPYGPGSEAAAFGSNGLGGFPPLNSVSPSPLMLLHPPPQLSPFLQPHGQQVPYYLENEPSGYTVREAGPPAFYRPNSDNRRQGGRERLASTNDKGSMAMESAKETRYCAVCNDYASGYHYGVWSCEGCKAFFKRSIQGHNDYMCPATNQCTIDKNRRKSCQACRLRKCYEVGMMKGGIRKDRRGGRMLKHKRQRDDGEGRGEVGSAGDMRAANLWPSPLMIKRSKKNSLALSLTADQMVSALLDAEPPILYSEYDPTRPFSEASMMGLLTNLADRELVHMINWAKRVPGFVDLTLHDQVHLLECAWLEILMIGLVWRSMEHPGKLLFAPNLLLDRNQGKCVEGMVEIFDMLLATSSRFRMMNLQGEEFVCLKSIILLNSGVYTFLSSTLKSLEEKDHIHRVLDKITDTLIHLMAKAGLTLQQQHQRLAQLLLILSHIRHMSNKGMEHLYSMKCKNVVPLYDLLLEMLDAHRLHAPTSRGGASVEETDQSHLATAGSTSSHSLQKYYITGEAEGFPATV

| SMILES | outcome |
| --- | --- |
| CCO[Si](CCCN)(OCC)OCC | inactive |
| CCCCCCC1CCC(=O)O1 (centres undefined) | inactive |
| C=C1CC[C@H]2C[C@@H]1C2(C)C | inactive |

Target: Estrogen receptor (Homo sapiens) (UniProt P03372)
Assay: OT_ER_ERaERa_0480: Odyssey Thera (OT) 8-hour HEK293T Protein-Complementation Assay for Estrogen Receptor-alpha/-alpha Homodimer (AID 2283351; active = hit-call score of the fitted dose curve at least 0.9, where 1 is the maximum;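 also: rise in fluorescence from reassembled reporter fragments on ERα LBD homodimer in nucleus or whole cell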)
Conditions: not given
Procedure, shortened: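 The readout is complementation of fragments fused to the human ER alpha ligand-binding domain (aa 310-547), stably expressed in HEK293T cells. After 8 h of exposure, the increase in nuclear/cytoplasmic fluorescence was measured by laser scanning cytometry and fitted relative to DMSO.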

| SMILES | outcome |
| --- | --- |
| CCO[Si](CCCN)(OCC)OCC | inactive |
| CCCCCCC1CCC(=O)O1 (centres undefined) | inactive |
| C=C1CC[C@H]2C[C@@H]1C2(C)C | inactive |

Target: Estrogen receptor beta (Homo sapiens) (UniProt Q92731)
Assay: OT_ER_ERbERb_0480: Odyssey Thera (OT) 8-hour HEK293T Protein-Complementation Assay for Estrogen Receptor-beta/-beta Homodimer (AID 2283357; active = hit-call score of the fitted dose curve at least 0.9, where 1 is the maximum;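 also: active means signal gain over DMSO baseline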)
Conditions: not given
Procedure, shortened: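 Fluorescence intensity, nuclear for agonists and nuclear plus cytoplasmic for antagonists, was quantified by laser scanning cytometry versus vehicle after 8 h treatment. The cells were HEK293T stably carrying ER beta LBD fragment-complementation partners.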

Estrogen receptor beta (Homo sapiens), sequence (Q92731 whole entry, looked up): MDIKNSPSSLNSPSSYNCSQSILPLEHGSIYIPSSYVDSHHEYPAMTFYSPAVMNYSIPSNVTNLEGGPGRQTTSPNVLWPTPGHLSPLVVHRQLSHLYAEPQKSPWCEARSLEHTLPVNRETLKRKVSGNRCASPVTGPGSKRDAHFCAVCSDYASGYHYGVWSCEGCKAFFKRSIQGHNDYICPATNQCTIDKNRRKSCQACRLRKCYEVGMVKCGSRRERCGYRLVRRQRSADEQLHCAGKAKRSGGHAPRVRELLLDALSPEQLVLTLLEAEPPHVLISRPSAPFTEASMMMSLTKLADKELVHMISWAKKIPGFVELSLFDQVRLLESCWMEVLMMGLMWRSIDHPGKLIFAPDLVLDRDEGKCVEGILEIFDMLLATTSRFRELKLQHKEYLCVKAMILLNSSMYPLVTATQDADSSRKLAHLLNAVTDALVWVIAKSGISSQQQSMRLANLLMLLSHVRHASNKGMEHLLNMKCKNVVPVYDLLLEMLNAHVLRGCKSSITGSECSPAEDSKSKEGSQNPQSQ

| SMILES | outcome | AC50 |
| --- | --- | --- |
| O=C(O)/C=C/C(=O)O | inactive |  |
| CCC(C)=NO | inactive |  |
| C=C1CC[C@H]2C[C@@H]1C2(C)C | inactive |  |
| COC(=O)[C@]1(C)CCC[C@@]2(C)[C@H]1CC=C1C=C(C(C)C)CC[C@@H]12 | inactive |  |
| Cc1cc2nc3c(=O)[nH]c(=O)nc-3n(C[C@H](O)[C@H](O)[C@H](O)CO)c2cc1C |  | 11.8 µM (active) |
| c1ccc(CNc2ncnc3nc[nH]c23)cc1 | inactive |  |
| Oc1cccc2ccccc12 |  | 39.1 µM (active) |
| CCCCCC[C@@H](O)C/C=C\CCCCCCCC(=O)O | inactive |  |
